S-ASM inh: Inhibitors of Secretory Acid Sphingomyelinase (S-ASM): qHTS; Sphingomyelin phosphodiesterase (Homo sapiens), P17405; placental ASM, HMU-PC fluorogenic substrate, 60 min; Potency, µM (top dose mostly 57.5 µM), hits mostly inhibitors; 0.006% of 340,000 active; AID 504937, 2011
Target sequence (P17405 47-631 limits assumed): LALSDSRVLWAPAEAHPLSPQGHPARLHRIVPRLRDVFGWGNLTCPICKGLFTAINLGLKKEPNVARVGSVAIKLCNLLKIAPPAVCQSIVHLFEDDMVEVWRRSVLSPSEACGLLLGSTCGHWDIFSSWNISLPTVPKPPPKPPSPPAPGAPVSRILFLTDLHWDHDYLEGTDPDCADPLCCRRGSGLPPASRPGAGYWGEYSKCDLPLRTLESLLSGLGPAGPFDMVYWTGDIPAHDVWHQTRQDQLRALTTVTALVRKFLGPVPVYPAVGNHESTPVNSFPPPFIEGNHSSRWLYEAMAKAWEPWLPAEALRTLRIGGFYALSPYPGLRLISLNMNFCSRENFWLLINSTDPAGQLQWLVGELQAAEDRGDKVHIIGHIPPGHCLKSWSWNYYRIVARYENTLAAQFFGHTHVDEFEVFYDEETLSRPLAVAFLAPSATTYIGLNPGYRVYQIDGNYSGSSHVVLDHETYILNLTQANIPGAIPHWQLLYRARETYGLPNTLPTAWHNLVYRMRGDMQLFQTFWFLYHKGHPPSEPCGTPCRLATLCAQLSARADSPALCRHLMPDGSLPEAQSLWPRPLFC
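HMU-PC0 cleavage (9 uM final) by human placental ASM, 60 min at 37 °C following 10 min compound exposure at RT; stopped at pH 10, fluorescence Ex 386/Em 447 nm.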
IL-1B inflam inh: qHTS for Inhibitors of Inflammasome Signaling: IL-1-beta AlphaLISA Primary Screen. THP-1 LPS/ATP IL-1B secretion, AlphaLISA, 16 h; stronger effect = lower value. activity change, % at 57.5 µM. 4.7% of 360,000 active; in the data active means activity change below about -50%; inconclusive means mostly about -30% to -49%
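THP-1 cells pretreated 1 hr with compounds (up to 57.5 uM final), then stimulated with LPS (250 ng/mL final) plus ATP (1.25 mM final); secreted IL-1B measured by AlphaLISA after 16 hr, decreased signal indicating inhibition.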
TGFb inhibitor: qHTS for Inhibitors of TGF-b; HepG2 CAGA-GFP TGF-b/SMAD3 reporter, GFP fluorescence, 18 h; TGF-beta stimulated, 500 pg/mL final; Potency, µM (highest dose often 46.1 µM), actives largely listed as inhibitors; 1.2% of 410,000 active; AID 588855, 2011; further: nearly all actives have a fitted effect of over 65% in size
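First, reporter cells (HEPG2 CAGA-GFP) rested 2 h at 37 degrees C. Next, compounds were pinned in and TGF-beta added to 500 pg/mL final. After 18 h, GFP was imaged per cell and summed per well.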
TDP1 cell CPT: qHTS for Inhibitors of human tyrosyl-DNA phosphodiesterase 1 (TDP1): qHTS in cells in presence of CPT. chicken DT40 Tdp1-/-;hTDP1 cells + 20 nM CPT, ATP luminescence, 48 h. 12% of 420,000 active. AID 686979, 2013. Potency, µM (highest dose often 46.2 µM), usual class: inhibitors; further: nearly all actives have a fitted effect of over 55% in size
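Chicken DT40 Tdp1-/- cells stably complemented with human TDP1 were seeded at 400 cells/well in medium containing 20 nM camptothecin, exposed to pin-transferred compounds, and grown at 37 °C for at least 48 hr. Viability was read as ATP luminescence.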
TDP1 cell noCPT: qHTS for Inhibitors of human tyrosyl-DNA phosphodiesterase 1 (TDP1): qHTS in cells in absence of CPT | Potency, µM (doses to about 46.2 µM), usual class: inhibitors | DT40 Tdp1-/- hTDP1 cells, no CPT, ATP luminescence, 48 h | 15% of 420,000 active; further: nearly all actives have a fitted effect of over 55% in size
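Chicken DT40 Tdp1-/- cells complemented with human TDP1, screened without camptothecin (DMSO vehicle only), 400 cells/well. Compounds pin-transferred, cells incubated at 37 °C for at least 48 hr. Growth read as ATP-dependent luminescence (CellTiter-Glo, 30 min at RT).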
HepG2 viability: qHTS for Inhibitors of TGF-b: Cytotox Counterscreen; HepG2 CAGA-GFP viability, ATP luminescence, 18 h; Potency, µM (doses to about 46.1 µM), hits mostly cytotoxic; 0.76% of 410,000 active; AID 588856, 2011
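CellTiter-Glo luminescence gave cytotoxicity after 18 hours at 37 degrees C. The cells were HepG2 CAGA-GFP in 1% FBS DMEM, stimulated with 500 pg/mL TGF-beta after compound addition. %Activity was normalised to no-cell wells (complete cell-killing) and DMSO (no toxicity), and curves were fitted and classified.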
Large screens that a line does not name were inactive. Shown are actives, neighbours in structure and some others; about 19% of the full set was active somewhere. Unless noted, the call rests on the fitted dose curve; in most records, active means well fitted curve in the direction sought with a large enough effect; inconclusive means small, poorly fitted or top-dose-only effect, or another doubt; inactive means no such curve, though single readings can be large; an effect the other way counts as inactive or inconclusive.

O=c1[nH]c(=O)n(-c2ccccc2)c(O)c1/C=C1/C(c2ccccc2)=Nc2ccccc21	TDP1 cell CPT 2.06µM, TDP1 cell noCPT 2.31µM
CC(=O)c1cccc(NC(=O)CCn2c(=O)oc3ccccc32)c1	none
COc1nc(NC(C)C)nc(N(C#N)CN2C(=O)c3ccccc3S2(=O)=O)n1	IL-1B inflam inh inconclusive, TGFb inhibitor inconclusive, TDP1 cell CPT 23.1µM
Oc1c(Cl)c(Cl)c(Cl)c(Cl)c1Cl	TGFb inhibitor inconclusive, TDP1 cell CPT inconclusive, TDP1 cell noCPT 20.6µM
O=C(CSc1nc(-c2ccc(Cl)cc2)[nH]c(=O)n1)Nc1cccc(Cl)c1	TGFb inhibitor inconclusive
O=C(c1ccc(Cl)cc1)C1CCCN(Cc2cccc3ncccc23)C1 (stereo unspecified)	TGFb inhibitor inconclusive, TDP1 cell CPT 18.4µM, TDP1 cell noCPT 14.6µM
c1ccc(CCN2CCCC2)cc1	none (no result: S-ASM inh, IL-1B inflam inh)
Cn1cc(C(=O)OCC(=O)NC2CCCC2)c2ccccc21	none
CCc1ccc(NC(=O)c2ccc3oc(=O)n(Cc4ccccc4)c3c2)cc1	TGFb inhibitor inconclusive, TDP1 cell CPT inconclusive, TDP1 cell noCPT 18.4µM (no result: S-ASM inh, IL-1B inflam inh)
CC(=O)Nc1cccc(-c2csc(C(O)c3cccc(Cl)c3)n2)c1 (stereo unspecified)	TDP1 cell CPT 23.1µM, TDP1 cell noCPT 18.4µM (no result: S-ASM inh)
CC(C)(C)NCC(O)c1ccccc1Cl (stereo unspecified)	none (no result: S-ASM inh, IL-1B inflam inh, TGFb inhibitor, HepG2 viability)
CCOc1ccc(-c2cc(C(=O)N3CCC4(CC3)OCCO4)c3ccccc3n2)cc1	TDP1 cell CPT 5.17µM, TDP1 cell noCPT inconclusive
O=C(c1ccc(Cl)cc1)C1CCCN(Cc2cccc3cccnc23)C1 (stereo unspecified)	IL-1B inflam inh -50.2, TGFb inhibitor inconclusive, TDP1 cell CPT 23.1µM, TDP1 cell noCPT 16.4µM
O=C(CCc1ccccc1)N1Cc2cc(-c3cccc(F)c3)ccc2-n2nncc2C1	TGFb inhibitor inconclusive, TDP1 cell CPT inconclusive, TDP1 cell noCPT inconclusive (no result: S-ASM inh)
COc1ccccc1C(=O)Nc1nnc(-c2ccc(Cl)cc2)o1	TDP1 cell noCPT inconclusive
COc1ccc(-c2cc(C(=O)N3CCC4(CC3)OCCO4)c3ccccc3n2)cc1	TDP1 cell CPT inconclusive, TDP1 cell noCPT inconclusive
O=C(c1cc(F)ccc1F)C1CCCN(CCCc2ccccc2)C1 (stereo unspecified)	TDP1 cell CPT inconclusive, TDP1 cell noCPT inconclusive
C=C1C(=O)O[C@@H]2C[C@@H](C)[C@@H]3C=CC(=O)[C@@]3(C)[C@@H](OC(C)=O)[C@H]12	IL-1B inflam inh inconclusive, TGFb inhibitor 0.708µM, TDP1 cell CPT 0.82µM, TDP1 cell noCPT 0.651µM, HepG2 viability 2.51µM
O=C(c1ccccc1)C1CCCN(Cc2nc(-c3cnccn3)no2)C1 (stereo unspecified)	none
COc1cccc(C(O)c2nc(-c3ccncc3)cs2)c1 (stereo unspecified)	TDP1 cell CPT 23.1µM, TDP1 cell noCPT 9.2µM (no result: S-ASM inh)
C[C@@H]1CN([C@@H](C)CO)C(=O)CCCn2cc(nn2)CO[C@H]1CN(C)C(=O)Oc1ccc2ccccc2c1	none (no result: S-ASM inh)
O=C(c1ccc2c(c1)OCO2)C1CCCN(Cc2c(F)cccc2Cl)C1 (stereo unspecified)	TDP1 cell noCPT inconclusive
CCc1ccccc1NC(=O)C(CC)Oc1ccccc1-c1nnc(-c2ccccc2)o1 (stereo unspecified)	TDP1 cell CPT 5.8µM, TDP1 cell noCPT 5.17µM (no result: S-ASM inh, IL-1B inflam inh)
O=C(c1ccc(Cl)cc1)C1CCCN(Cc2ccc3nonc3c2)C1 (stereo unspecified)	TGFb inhibitor inconclusive, TDP1 cell CPT 16.4µM, TDP1 cell noCPT inconclusive

High-throughput results from PubChem BioAssay.
